In the library only some 2.6% were active in any assay of this set; here they are far more common.
Cruzain inh Det: qHTS Assay for Promiscuous and Specific Inhibitors of Cruzain (with detergent); purified cruzain, Z-FR-AMC fluorescence, 0.01% Triton; Potency, µM, for the others: max response, negative = inhibition, hits mostly inhibitors; 200,000 compounds, 0.43% hits; AID 1478, 2009;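 also: plate controls were neutral wells for no effect and buffer without enzyme for full effect; nearly all actives have a fitted effect of over 40% in size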
Target sequence (P25779 123-467 limits assumed): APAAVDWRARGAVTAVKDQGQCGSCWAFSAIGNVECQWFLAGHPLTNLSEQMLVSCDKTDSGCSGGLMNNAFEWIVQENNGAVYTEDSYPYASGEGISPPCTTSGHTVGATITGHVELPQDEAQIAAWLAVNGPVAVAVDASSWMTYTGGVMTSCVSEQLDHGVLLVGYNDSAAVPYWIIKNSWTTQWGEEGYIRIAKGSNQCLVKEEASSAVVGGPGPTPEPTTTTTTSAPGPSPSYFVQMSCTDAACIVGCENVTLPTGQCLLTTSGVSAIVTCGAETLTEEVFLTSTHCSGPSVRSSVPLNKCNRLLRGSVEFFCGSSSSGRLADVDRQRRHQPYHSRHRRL
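In this qHTS format, compounds are incubated with 1.5 nM cruzain for 15 min at room temperature before 2 uM Z-FR-AMC is added. Release of AMC is followed at 360/450 nm, and progress is taken as the 60 s fluorescence difference.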
Cruzain noTriton: qHTS Assay for Promiscuous and Specific Inhibitors of Cruzain (without detergent). Cruzipain (Trypanosoma cruzi), P25779. purified cruzain, Z-FR-AMC fluorescence, no detergent. Potency, µM, without a hit: max response, negative = inhibition, actives largely listed as inhibitors. 200,000 compounds, 2.3% hits. AID 1476, 2009;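 also: plate controls were enzyme without inhibitor for no effect and buffer without enzyme for full effect; nearly all actives have a fitted effect of over 40% in size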
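Detergent-free condition (0.00005% Triton X-100) in acetate buffer pH 5.5 with DTT. 1.5 nM enzyme and compound were pre-mixed 15 min, then 2 uM Z-FR-AMC substrate added; reaction progress from fluorescence change between first and third reads (60 s).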
* = called active by the depositor; ? = inconclusive. Calls follow the shape of the dose curve; as a rule, active = well fitted curve in the direction sought with a large enough effect; inconclusive = small, poorly fitted or top-dose-only effect, or another doubt; inactive = no such curve, though single readings can be large; an effect the other way counts as inactive or inconclusive. Potency is read from the fitted curve at half-maximal effect.

SMILES	Cruzain inh Det	Cruzain noTriton
CCOc1cc(/C=N/NC(N)=O)cc(Br)c1OCC(=O)Nc1ccccc1C	-8.0%	?
O=C(N/N=C/c1ccncc1)/C(=C/c1ccccc1)NC(=O)c1ccccc1	-1.1%	2.2%
COc1ccc(C(=O)NCC(=O)OCc2cccc(Br)c2)cc1	-7.3%	-1.6%
N#C/C(C(=O)Oc1ccccc1)=C1/Nc2ccccc2-c2ccccc21	2.4%	12.6µM*
Cc1cc([N+](=O)[O-])nn1Cc1c(F)c(F)c(F)c(F)c1F	1.2%	-7.0%
Cc1ccc(C(=O)N/C(=C/c2cccc([N+](=O)[O-])c2)C(=O)NC(C)C)cc1	-0.1%	-2.1%
O=C(c1cc2ncc(Br)cn2n1)N1CCN(C(=O)c2ccco2)CC1	-2.7%	-7.6%
Cc1ccc(OCc2nnc(SCC(=O)Nc3nccs3)n2-c2ccccc2)cc1C	3.2%	5.5%
Cc1ccc(NC(=O)N(Cc2cccs2)Cc2cc3cc4c(cc3[nH]c2=O)OCO4)cc1	0.0%	?
COc1ccc(N=C2C(=Nc3ccc(OC)cc3)N(c3ccc(OC)cc3)C(=S)N2C(=O)c2ccc(OC)cc2)cc1	-4.7%	5.01µM*
Cc1cccc(N=Nc2c(N)n[nH]c2-c2ccc(Cl)cc2)c1	-5.9%	25.1µM*
CCCCOC(=O)c1c(C)oc2c1cc(NS(=O)(=O)c1cc(OC)ccc1OC)c1ccccc12	-1.3%	12.6µM*
CC1(C)Cc2ccccc2C(/C(=N\Nc2cccc(Cl)c2)C(N)=O)=N1	-12.8%	-11.2%
O=C(COC(=O)CNC(=O)c1ccccc1Cl)Nc1ncc(C(F)(F)F)cc1Cl	1.58µM*	1.26µM*
COc1cc2c(cc1NC(=S)NC(=O)/C=C/c1ccc(OC)c(OC)c1)oc1ccccc12	-2.9%	-24.9%
Cc1ccc(N2C(=O)NC(NS(=O)(=O)c3ccc(Cl)cc3)(C(F)(F)F)C2=O)cc1C (stereo not given)	-4.6%	3.7%
O=C(C1CCN(S(=O)(=O)N2CCOCC2)CC1)N1CCOCC1	5.0%	-8.3%
CCc1cccc(C)c1NC(=O)c1cnn(-c2ccc(F)cc2)c1-n1cccc1	-5.0%	-15.1%
O=C(c1ccccc1)N1CCN(C(=O)c2ccccc2Br)CC1	6.6%	-5.4%
O=C(Nc1nc2c(F)cc(F)cc2s1)c1ccc(S(=O)(=O)N2CCc3ccccc32)cc1	-1.3%	-17.3%
O=c1cc(/N=C/c2coc3c(ccc4ccccc43)c2=O)[nH]c(=S)[nH]1	-5.6%	7.94µM*
CCOC(=O)COc1ccc2nsnc2c1Cl	-0.9%	-3.5%
CN(C)c1ccc(NS(=O)(=O)c2cc(Cl)ccc2Cl)cc1	-8.9%	-10.9%
CCc1c(O)nc(SCC(=O)Nc2ccc3c(c2)CCC3)[nH]c1=O	1.0%	-11.7%
Cc1cccc(-c2nn3c(=O)cc(CN4CCN(C(=O)/C=C/c5ccccc5)CC4)nc3s2)c1	3.8%	-17.3%
SMILES	Cruzain inh Det	Cruzain noTriton
CC(=O)Nc1ccc(S(=O)(=O)Nc2nc3ccccc3nc2N2CCCC2)cc1	-7.5%	14.8%
O=C(Nc1ccc(CCC(=O)N2CCCC2)cc1)c1ncn[nH]1	0.9%	1.7%
O=C(CN1C(=O)CC(c2ccco2)Sc2ccccc21)Nc1ccc(C(F)(F)F)cc1 (stereo not given)	-5.2%	-1.3%
Cc1cccc(C)c1OCc1nnc(NC(=O)CSc2ccc(Cl)cc2)s1	0.9%	25.1µM*
COc1ccc(/C=C/C(=O)Nc2ccc3nc(N4CCCCC4)cc(C)c3c2)cc1OC	-18.7%	-2.0%
O=C(Nc1nc2ccc(Cl)cc2s1)c1ccc(S(=O)(=O)N2CCCC2)cc1	-3.3%	-2.9%
CSc1ccc(CCNC(=O)c2ccc3c(c2)c(C)c(C)n3Cc2ccc(F)cc2)cc1	1.7%	15.8µM*
CCOC(=O)c1ccccc1NC(=O)CSc1nccn1C	1.7%	1.4%
Cc1cc(C)nc(N(C#N)Cc2cccc3ccccc23)n1	5.7%	8.8%
CCOC(=O)C1CCN(c2nc3ccccc3nc2C(C#N)C(=O)NCCc2ccccc2)CC1 (stereo not given)	-8.1%	-3.2%
O=[N+]([O-])c1ccc(CSc2nc3ccccc3[nH]2)cc1	-14.1%	-2.9%
c1ccc(N2CCN(c3nc4cc5c(cc4s3)OCO5)CC2)cc1	-5.0%	12.6µM*
Cc1cccc([N+](=O)[O-])c1NC(=O)CN(Cc1ccccc1)Cc1ccccc1	-4.3%	-2.9%
CC1(C)Cc2c(C#N)c(SCC(=O)c3ccccc3)nc(N3CCOCC3)c2CS1	2.4%	25.1µM*
CCn1c(N2CCN(CC(=O)c3ccc(OC)cc3)CC2)nc2ccccc21	-0.2%	-13.2%
COc1ccc2cccc(N3CCN(CCNC(=O)c4ccc(F)cc4)CC3)c2c1	-4.3%	3.6%
COc1ccc(/C=N/Nc2nnc(-c3ncc[nH]3)c3ccccc23)cc1	-5.9%	2.4%
N/C(=N\OC(=O)CCc1ccccc1)c1cccc(Br)c1	-3.0%	-2.5%
CC(CN1CCN(C)CC1)OC(=O)c1ccc(Cl)cc1Cl (stereo not given)	0.8%	-4.5%
CCCC[C@@H](C=O)NC(=O)[C@H](CC(C)C)NC(=O)[C@H](CC(C)C)NC(C)=O	?	0.0032µM*
CCC(=O)NCC(=O)OCC(=O)c1ccccc1	-2.1%	3.1%
Cc1ccc(NC(=O)c2ccc(OC(=O)COc3cccc(Cl)c3)cc2)cc1	-1.8%	12.6µM*
COc1ccc(CNC(=O)c2c(Nc3ccc(OC)cc3OC)sc(C(=O)c3ccc(Cl)cc3)c2N)cc1	-0.4%	12.6µM*
Cc1cc2oc(=O)cc(CSc3nnc(-c4cccs4)o3)c2cc1C(C)C	-6.3%	12.6µM*
CCn1cc(C(=O)NCc2ccccc2Cl)c(=O)c2cc(S(=O)(=O)N3CCc4ccccc4C3)ccc21	-3.4%	12.6µM*
SMILES	Cruzain inh Det	Cruzain noTriton
CCOC(=O)c1c(NC(=O)CSc2nc3ccccc3s2)sc(C(C)=O)c1C	-1.6%	-24.7%
COc1ccccc1-n1c(SCc2cc(=O)oc3cc(O)ccc23)nc2ccccc2c1=O	-11.7%	25.1µM*
O=C(Nc1ccc(F)cc1)c1nc(SCc2ccccc2F)ncc1Cl	0.8%	-1.9%
CCOC(=O)c1c(NC(=O)/C=C/c2ccc(C)cc2)sc2c1CCCC2	-1.3%	-3.0%
CN(CCOc1ccc(-c2ccn(S(=O)(=O)c3cccc4ccccc34)n2)cc1)c1ccccn1	-0.7%	25.1µM*
C=CCNC(=O)N[C@@H](CCSC)C(=O)OC	4.9%	5.7%
O=C(O)CC1SC(=O)N(Cc2ccccc2)C1=O (stereo not given)	6.2%	-1.3%
Cc1nn(-c2ccccc2)c(C)c1/C=N/NC(=O)CSc1nc2ccccc2c(=O)n1-c1ccc(Br)cc1	2.0%	15.8µM*
C/C=C/COC(=O)c1[nH]c2c(c1C)C(=O)CC(c1ccc(N(C)C)cc1)C2 (stereo not given)	-2.9%	31.6µM*
COc1ccc(NC(=O)c2ccc(-c3nc(COc4ccccc4)c(C)o3)cc2)cc1	-1.6%	2.1%
COc1ccc(OC)c(C2C(C(C)=O)=C(O)C(=O)N2c2ccc(F)cc2)c1 (stereo not given)	-3.5%	-2.0%

Screening results: PubChem BioAssay, National Center for Advancing Translational Sciences (NCATS)
